Drawing on PMC10812921, “Transcriptional Coactivator BOB1 (OBF1, OCA-B) Modulates the Specificity of DNA Recognition by the POU-Domain Factors OCT1 and OCT2 in a Monomeric Configuration”, this text covers binding signal for 30 sequences.

In test [1] the target is POU1 (OCT1 POU domain) (human, UniProt P14859 260-458). The experiment in a line: EMSA-SELEX-seq; no BOB1; 20 mM Tris-HCl pH 7.6, 140 mM NaCl, 10% glycerol, 0.5 mM EDTA, 0.05% Triton X-100, 0.1 mg/mL BSA, 0.1 mg/mL poly(dI-dC), 5 mM DTT, room temperature, 20 min; high values mean tight binding. The settings on record: protein: recombinant; dsDNA, one strand shown. The method in brief: (§1)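 Binding preference is reported as the percentage of sequenced 8-mers that match a motif pattern. Tagged POU-domain proteins were made in E. coli BL21, purified under denaturing conditions and renatured. A 30 ng portion was combined with 300 ng of a PCR-amplified double-stranded random 35-nt library, with or without 28 ng coactivator protein, in 20 μL Tris–HCl pH 7.6 binding buffer for 20 min at RT. Complex bands were excised from native 6% PAGE, eluted and PCR-amplified over four rounds before Illumina sequencing.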
Sequence of POU1 (OCT1 POU domain) (P14859 260-458): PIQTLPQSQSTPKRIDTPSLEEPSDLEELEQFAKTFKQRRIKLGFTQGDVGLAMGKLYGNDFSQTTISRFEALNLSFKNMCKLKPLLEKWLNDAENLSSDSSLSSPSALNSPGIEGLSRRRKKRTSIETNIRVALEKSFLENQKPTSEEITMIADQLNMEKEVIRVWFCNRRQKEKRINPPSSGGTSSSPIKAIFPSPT
A general note: Mobility shift assays separate free from complexed probe on a gel.

Test [2] deals with T1, POU2 (OCT2 POU domain) (human, UniProt P09086 175-386).
T1 sequence: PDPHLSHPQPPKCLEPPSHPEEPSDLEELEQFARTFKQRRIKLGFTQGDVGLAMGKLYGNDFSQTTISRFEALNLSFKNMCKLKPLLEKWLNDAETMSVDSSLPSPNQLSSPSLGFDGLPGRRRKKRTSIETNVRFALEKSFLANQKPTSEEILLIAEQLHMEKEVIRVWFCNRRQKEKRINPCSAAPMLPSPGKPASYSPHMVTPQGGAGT
The test is described as above. The settings on record: protein: recombinant; dsDNA, one strand shown. The method, boiled down: as §1

In test [3] the target is POU1 (OCT1 POU domain);BOB1 (OBF1, OCA-B) (human;human, UniProt P14859;Q16633 260-458;1-256, |). The test can be described thus: EMSA-SELEX-seq; with BOB1 (ternary complex band); 20 mM Tris-HCl pH 7.6, 140 mM NaCl, 10% glycerol, 0.5 mM EDTA, 0.05% Triton X-100, 0.1 mg/mL BSA, 0.1 mg/mL poly(dI-dC), 5 mM DTT, room temperature, 20 min; high values mean tight binding. As to conditions: protein: recombinant;recombinant; copies: 1;1; dsDNA, one strand shown. The method in brief: as §1

The target in test [4] is T2, POU2 (OCT2 POU domain);BOB1 (OBF1, OCA-B) (human;human, UniProt P09086;Q16633 175-386;1-256, |).
T2 sequence 1: T1 sequence
T2 sequence 2: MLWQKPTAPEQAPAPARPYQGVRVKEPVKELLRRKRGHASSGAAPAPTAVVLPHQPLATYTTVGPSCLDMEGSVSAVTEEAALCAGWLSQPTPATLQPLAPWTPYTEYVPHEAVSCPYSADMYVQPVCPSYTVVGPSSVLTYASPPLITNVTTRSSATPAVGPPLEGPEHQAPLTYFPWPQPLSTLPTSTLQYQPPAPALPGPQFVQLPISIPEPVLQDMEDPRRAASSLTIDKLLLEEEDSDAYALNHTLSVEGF
The test is described as above. As to conditions: protein: recombinant;recombinant; copies: 1;1; dsDNA, one strand shown. The method in brief:
as §1

As to AGCCTAAT, the binding signal in test [1] is 0.0503 % of ANNNNAAN 8-mers; in test [2], 0.0811 % of ANNNNAAN 8-mers; in test [3], 0.0324 % of ANNNNAAN 8-mers; in test [4], 0.038 % of ANNNNAAN 8-mers.

Turning to ATATCAAT, the binding signal was 0.117 % of ANNNNAAN 8-mers in test [1], 0.139 % of ANNNNAAN 8-mers in test [2], 0.0804 % of ANNNNAAN 8-mers in test [3] and 0.0776 % of ANNNNAAN 8-mers in test [4].

As to ATAGCAAG, the binding signal in test [1] is 0.032 % of ANNNNAAN 8-mers; in test [2], 0.0363 % of ANNNNAAN 8-mers; in test [3] it was 0.0394 % of ANNNNAAN 8-mers; in test [4] it was 0.0454 % of ANNNNAAN 8-mers.

As to ACAGTAAG, the binding signal in test [1] is 0.0328 % of ANNNNAAN 8-mers; in test [2] it was 0.0253 % of ANNNNAAN 8-mers; in test [3] it was 0.032 % of ANNNNAAN 8-mers; in test [4] it was 0.0272 % of ANNNNAAN 8-mers.

Consider ATCTCAAA, for which the binding signal was 0.0435 % of ANNNNAAN 8-mers in test [1], 0.0443 % of ANNNNAAN 8-mers in test [2], 0.0574 % of ANNNNAAN 8-mers in test [3] and 0.038 % of ANNNNAAN 8-mers in test [4].

On to AATGTAAT, for which the binding signal in test [1] is 0.169 % of ANNNNAAN 8-mers; in test [2], 0.181 % of ANNNNAAN 8-mers; in test [3], 0.109 % of ANNNNAAN 8-mers; in test [4] it was 0.137 % of ANNNNAAN 8-mers.

On to AGATTAAT, for which the binding signal in test [1] is 0.147 % of ANNNNAAN 8-mers; in test [2], 0.207 % of ANNNNAAN 8-mers; in test [3], 0.0901 % of ANNNNAAN 8-mers; in test [4], 0.106 % of ANNNNAAN 8-mers.

On to ACGAGAAA, for which the binding signal in test [1] was 0.0381 % of ANNNNAAN 8-mers; in test [2], 0.0437 % of ANNNNAAN 8-mers; in test [3] it was 0.0355 % of ANNNNAAN 8-mers; in test [4], 0.038 % of ANNNNAAN 8-mers.

On to ACCCAAAA, for which the binding signal in test [1] is 0.0214 % of ANNNNAAN 8-mers; in test [2], 0.015 % of ANNNNAAN 8-mers; in test [3], 0.0246 % of ANNNNAAN 8-mers; in test [4] it was 0.0206 % of ANNNNAAN 8-mers.

On to AAGGGAAC, for which the binding signal is 0.0389 % of ANNNNAAN 8-mers in test [1], 0.0506 % of ANNNNAAN 8-mers in test [2], 0.0363 % of ANNNNAAN 8-mers in test [3] and 0.0305 % of ANNNNAAN 8-mers in test [4].

In the case of ATCTGAAC, the binding signal in test [1] is 0.0275 % of ANNNNAAN 8-mers; in test [2] it was 0.0265 % of ANNNNAAN 8-mers; in test [3] it was 0.0258 % of ANNNNAAN 8-mers; in test [4], 0.0429 % of ANNNNAAN 8-mers.

Turning to AGCCTAAA, the binding signal in test [1] was 0.0271 % of ANNNNAAN 8-mers; in test [2], 0.0316 % of ANNNNAAN 8-mers; in test [3] it was 0.0191 % of ANNNNAAN 8-mers; in test [4], 0.0206 % of ANNNNAAN 8-mers.

ACGTTAAA: the binding signal in test [1] is 0.0412 % of ANNNNAAN 8-mers; in test [2], 0.0506 % of ANNNNAAN 8-mers; in test [3] it was 0.0371 % of ANNNNAAN 8-mers; in test [4] it was 0.0421 % of ANNNNAAN 8-mers.

Take AAAATAAG: the binding signal in test [1] was 0.13 % of ANNNNAAN 8-mers; in test [2], 0.125 % of ANNNNAAN 8-mers; in test [3], 0.148 % of ANNNNAAN 8-mers; in test [4], 0.114 % of ANNNNAAN 8-mers.

In the case of ATTAAAAG, the binding signal was 0.149 % of ANNNNAAN 8-mers in test [1], 0.171 % of ANNNNAAN 8-mers in test [2], 0.115 % of ANNNNAAN 8-mers in test [3] and 0.102 % of ANNNNAAN 8-mers in test [4].

AAAAAAAC: the binding signal in test [1] was 0.0583 % of ANNNNAAN 8-mers; in test [2], 0.0593 % of ANNNNAAN 8-mers; in test [3], 0.0784 % of ANNNNAAN 8-mers; in test [4], 0.0512 % of ANNNNAAN 8-mers.

Turning to ATCTAAAA, the binding signal is 0.0564 % of ANNNNAAN 8-mers in test [1], 0.0524 % of ANNNNAAN 8-mers in test [2], 0.0535 % of ANNNNAAN 8-mers in test [3] and 0.0669 % of ANNNNAAN 8-mers in test [4].

For the sequence AAGGGAAT, the binding signal is 0.115 % of ANNNNAAN 8-mers in test [1], 0.121 % of ANNNNAAN 8-mers in test [2], 0.0765 % of ANNNNAAN 8-mers in test [3] and 0.0908 % of ANNNNAAN 8-mers in test [4].

Turning to AACCCAAC, the binding signal in test [1] was 0.0103 % of ANNNNAAN 8-mers; in test [2], 0.0132 % of ANNNNAAN 8-mers; in test [3] it was 0.0113 % of ANNNNAAN 8-mers; in test [4], 0.0182 % of ANNNNAAN 8-mers.

As for ACATAAAG, the binding signal was 0.0934 % of ANNNNAAN 8-mers in test [1], 0.108 % of ANNNNAAN 8-mers in test [2], 0.0663 % of ANNNNAAN 8-mers in test [3] and 0.0759 % of ANNNNAAN 8-mers in test [4].

In the case of AGTGAAAT, the binding signal was 0.138 % of ANNNNAAN 8-mers in test [1], 0.124 % of ANNNNAAN 8-mers in test [2], 0.196 % of ANNNNAAN 8-mers in test [3] and 0.121 % of ANNNNAAN 8-mers in test [4].

Turning to AGCCAAAG, the binding signal in test [1] is 0.0286 % of ANNNNAAN 8-mers; in test [2], 0.0219 % of ANNNNAAN 8-mers; in test [3], 0.0363 % of ANNNNAAN 8-mers; in test [4] it was 0.019 % of ANNNNAAN 8-mers.

In the case of ATTGTAAG, the binding signal was 0.0507 % of ANNNNAAN 8-mers in test [1], 0.0685 % of ANNNNAAN 8-mers in test [2], 0.0593 % of ANNNNAAN 8-mers in test [3] and 0.0594 % of ANNNNAAN 8-mers in test [4].

With AACATAAC, the binding signal was 0.0526 % of ANNNNAAN 8-mers in test [1], 0.0506 % of ANNNNAAN 8-mers in test [2], 0.0347 % of ANNNNAAN 8-mers in test [3] and 0.033 % of ANNNNAAN 8-mers in test [4].

For the sequence ACGACAAA, the binding signal in test [1] was 0.0217 % of ANNNNAAN 8-mers; in test [2], 0.0299 % of ANNNNAAN 8-mers; in test [3], 0.0222 % of ANNNNAAN 8-mers; in test [4], 0.0256 % of ANNNNAAN 8-mers.

For AGTCTAAT, the binding signal was 0.147 % of ANNNNAAN 8-mers in test [1], 0.166 % of ANNNNAAN 8-mers in test [2], 0.0761 % of ANNNNAAN 8-mers in test [3] and 0.0958 % of ANNNNAAN 8-mers in test [4].

AATAGAAT: the binding signal in test [1] was 0.113 % of ANNNNAAN 8-mers; in test [2] it was 0.136 % of ANNNNAAN 8-mers; in test [3], 0.0921 % of ANNNNAAN 8-mers; in test [4], 0.121 % of ANNNNAAN 8-mers.

Consider ACTATAAA, for which the binding signal is 0.0439 % of ANNNNAAN 8-mers in test [1], 0.0403 % of ANNNNAAN 8-mers in test [2], 0.041 % of ANNNNAAN 8-mers in test [3] and 0.0421 % of ANNNNAAN 8-mers in test [4].

Take ACCAAAAA: the binding signal in test [1] is 0.0336 % of ANNNNAAN 8-mers; in test [2], 0.0328 % of ANNNNAAN 8-mers; in test [3], 0.0425 % of ANNNNAAN 8-mers; in test [4], 0.0256 % of ANNNNAAN 8-mers.

With AGTCGAAG, the binding signal in test [1] is 0.0305 % of ANNNNAAN 8-mers; in test [2], 0.0357 % of ANNNNAAN 8-mers; in test [3], 0.023 % of ANNNNAAN 8-mers; in test [4], 0.0347 % of ANNNNAAN 8-mers.
